eIF4H FP inh: inhibitors of RNA binding by human eIF4H. 290,000 tested, 0.94% active. inhibition, % at 35 µM. eIF4H fluorescence polarization binding assay;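 note: calls also rest on retests at 20 µM and on dose response follow-up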
PABP polyA inh: blocks human PABP binding to poly(A) RNA. fluorescence polarization. P11940. 290,000 tested, 1% active. calls only at 35 µM;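 note: calls also rest on retests at 20 µM and on dose response follow-up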
AI-2 QS modul: modulates the Vibrio harveyi AI-2 quorum sensing system | Vibrio harveyi JMH597 AI-2 luminescence/OD600 ratio, 9 h; stronger effect = lower value; strain lacks LuxN and CqsS sensors; 0 = neutral-control median | activity change, % at 7.5 µM | 300,000 tested, 0.4% active | AID 2094; in the data active = activity change below about -75%, passing the limit was not always enough; inconclusive = no clear call, values can overlap the other calls;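 note: luminescence divided by OD600 gain over 9 h not by final OD600 alone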
PABP1 MLLE inh: inhibitors of microRNA-mediated deadenylation, human PABP1 MLLE binding. P11940. GST-MLLE / FITC-PAM2 fluorescence polarization. inhibition, % at 20 µM. 360,000 tested, 0.36% active; in the data active = inhibition above about 35%, passing the limit was not always enough
PHOSPHO1 inh: PHOSPHO1 (human) inhibition | recombinant PHOSPHO1, absorbance phosphatase assay | inhibition, % at 13.3 µM | 290,000 tested, 1.1% active; in the data active = inhibition above about 60%
Target sequence (Q8TCT1 whole entry, looked up): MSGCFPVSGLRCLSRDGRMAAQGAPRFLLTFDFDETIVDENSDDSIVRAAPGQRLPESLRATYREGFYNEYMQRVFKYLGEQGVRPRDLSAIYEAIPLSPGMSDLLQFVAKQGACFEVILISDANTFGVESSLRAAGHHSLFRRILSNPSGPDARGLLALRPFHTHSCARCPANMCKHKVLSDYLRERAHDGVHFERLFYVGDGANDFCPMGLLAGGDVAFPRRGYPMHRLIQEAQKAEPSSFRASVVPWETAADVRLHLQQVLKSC
ABCB6 inh MLPCN: human ABCB6 transporter inhibition; fluorescence ratio to DMSO, % at 10 µM; K562-ABCB6 porphyrin accumulation, flow cytometry, 1 h; stronger effect = lower value; AID 602162; 360,000 tested, 0.19% active;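 active = fluorescence ratio to DMSO below 75%, the collection mean minus 3 SD; inconclusive = too few cells collected in the well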;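 note: signal is porphyrin accumulated inside mitochondria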
Numbers stand for hits; n = inactive; u = inconclusive; x = not tested or not shown; + = active, no number. Compounds with a hit are over-represented: about 2.6% of the library has one in this group of screens. Unless noted, the rule behind the calls is not given here.

SMILES | eIF4H FP inh | PABP polyA inh | AI-2 QS modul | PABP1 MLLE inh | PHOSPHO1 inh | ABCB6 inh MLPCN
Cc1ccc(CNC(=O)CCS(=O)(=O)c2ccc(Br)cc2)cc1 | n | n | n | n | n | n
c1ccc(Cc2nn3c(Cn4nnc5ccccc54)nnc3s2)cc1 | n | n | n | n | 91 | n
CC(C)(Oc1ccc(Cl)cc1)C(=O)NCc1ccc(S(N)(=O)=O)cc1 | 66 | n | n | n | n | n
c1cncc(-c2nn3c(Cn4nnc5ccccc54)nnc3s2)c1 | n | n | n | n | n | n
COC(=O)CCCC[C@@H]1O[C@H](CCc2ccccc2)CC2=C1C(=O)OC(C)(C)O2 | x | x | x | x | x | n
CC(/C=C/c1ccco1)=N\NC(=O)CNc1cccc(C)c1 | 95 | + | n | n | n | n
CN(CCOC(=O)/C=C/c1ccco1)Cc1ccccc1 | 90 | + | n | n | n | n
COc1ccccc1-c1nnc(SCCN2CCOCC2)n1-c1ccc(C)cc1 | n | n | n | n | 69 | n
COc1ccc(OC)c(NC(=O)CSc2sc3c(O)cc(=O)[nH]c3c2C#N)c1 | n | n | n | n | n | n
Cc1cccc(CSc2nc3c(cc2C#N)CCC3)c1 | n | n | n | n | n | n
CC(=O)Nc1nonc1NC(=O)CSc1nc2ccccc2o1 | n | n | n | n | n | n
CCc1nc2c(OCc3ccc(C#N)cc3)cccn2c1N(C)C(=O)c1ccc(C)cc1 | x | x | x | n | x | n
CCCc1cc(=O)oc2c(CN3CCCC3)c(O)ccc12 | n | n | n | n | n | n
CCCCCCn1c(CN2CCC(C)CC2)nc2c1c(=O)n(C)c(=O)n2C | n | n | n | n | n | n
CCCCCCn1c(CN2CCN(CCO)CC2)nc2c1c(=O)n(C)c(=O)n2C | n | + | n | n | n | n
CC(=O)Nc1ccc(-c2ccnc3c2CC(C)(C(=O)NCc2cccc(Cl)c2)O3)cc1 (centres undefined) | x | x | x | n | x | n
O=C(NCc1ccccc1Cl)[C@H]1CCCN1C(=O)[C@H]1CCCN1C(=O)c1cccc2ccccc12 | x | x | x | x | x | n
COc1cc(NC(=O)N2CCc3nc(Nc4cc(Cl)cc(Cl)c4)ncc3C2)cc(OC)c1OC | x | x | x | n | x | n
CC(=O)c1sc(Nc2ccc(Oc3ccccc3)cc2)nc1C | x | x | x | n | x | n
Cc1ccc(OCc2nnc(SCC(=O)c3ccccc3)n2Cc2ccco2)cc1 | n | n | n | n | 92 | n
O=C(/C=C\c1ccco1)Nc1cc([N+](=O)[O-])ccc1F | n | n | n | n | n | n
Nn1cnc2c(ncn2C2OC(CO)C(O)C2O)c1=O (centres undefined) | x | x | x | n | x | n
COc1cc(C(=O)NC2=NCCS2)ccc1OCc1c(C)noc1C | n | n | n | 42.1 | n | n
O=C1CCCCC(=O)[C@H](OC(=O)c2ccccc2)C[C@H](c2ccccc2)O1 | x | x | x | x | x | n
CC1(c2nnnn2-c2ccc3c(c2)OCCO3)CCC(=O)N1CCOc1ccccc1 (centres undefined) | x | x | x | x | x | n
SMILES | eIF4H FP inh | PABP polyA inh | AI-2 QS modul | PABP1 MLLE inh | PHOSPHO1 inh | ABCB6 inh MLPCN
C/C(=N\Nc1ccc(C(=O)O)cc1)c1ccc2c(c1)Nc1ccccc1S2 | 84 | + | n | n | n | n
CC(NC(=O)CSc1nnc(CC(=O)Nc2ccc(Cl)c(Cl)c2)n1C)c1ccccc1 (centres undefined) | n | n | n | n | 95 | n
CSc1nnc2c3ccccc3n(CCc3ccccc3)c2n1 | n | n | n | n | n | n
COc1cc(C(=O)NCCc2c[nH]c3ccccc23)ccc1OCc1c(C)noc1C | + | n | n | n | n | n
COc1ccccc1-c1cc2nc(-c3ccccc3)cc(N3CCN(C(=O)c4ccco4)CC3)n2n1 | x | x | x | n | x | n
COc1ccc(NC(=O)C2(C)CCCN(C(C)C)C2)cc1OC (centres undefined) | x | x | x | n | x | n
CC1Oc2ccccc2C=C1/C=N/Nc1ccc(C(=O)O)cc1 (centres undefined) | n | n | -92 | n | n | n
Cc1ccc(NC(=O)CSc2n[nH]c(-c3ccco3)n2)c(C)c1 | n | n | n | n | n | n
CC(C)NC(=O)C1(C)CCCN1C(=O)c1ccccc1Br (centres undefined) | x | x | x | n | x | n
Cc1nc2ccccc2c(=O)n1NC(=O)c1ccc(C(C)(C)C)cc1 | n | n | n | n | n | n
C[C@H]1CN([C@@H](C)CO)C(=O)CCCn2nncc2CO[C@@H]1CN(C)S(=O)(=O)c1cccc(F)c1 | x | x | x | n | x | n
CCOc1ccccc1N1CSC2=C(C#N)C(c3c(OC)ccc4ccccc34)CC(=O)N2C1 (centres undefined) | n | n | n | n | 92 | n
CCOC(=O)c1sc(=S)n(-c2cc(F)ccc2F)c1N | n | n | n | n | n | n
Cc1ccccc1NC(=O)CCNS(=O)(=O)c1ccc2c(c1)CCC(=O)N2 | n | n | n | n | 62 | n
Cc1nc2ccccn2c1/C(O)=C1\C(=O)C(=O)N(CCN(C)C)C1c1ccco1 (centres undefined) | n | n | n | 50.3 | n | n
Cc1cccc(C)c1-n1nnnc1C(c1ccnc2ccccc12)N1CCN(C(=O)OC(C)(C)C)CC1 (centres undefined) | x | x | x | x | x | n
CC(C)(C)c1ccc2cc(F)cc(F)c2n1 | x | x | x | n | x | n
O=C(ONc1ccc(N=NC(=O)c2ccccc2O)cc1)c1ccccc1 | n | n | n | n | 83 | n
CCOc1ccc(Cl)cc1-c1cc(C(=O)NC2CCCCC2)[nH]n1 | x | x | x | n | x | n
CC(=O)Nc1ccc(C(=O)OCc2ccc(Cl)c(Cl)c2)cc1 | n | n | -85 | n | n | n
S=c1nc2c(n[nH]1)c1ccccc1n2CCc1ccccc1 | n | n | x | 38.7 | x | n
CC(C)CSc1nc2c(c(=O)[nH]c(=O)n2C)n1CC(O)COc1cccc2ccccc12 (centres undefined) | n | n | n | n | 88 | n
COC(=O)c1sccc1NC(=O)Nc1cccc(Cl)c1Cl | n | n | n | n | n | n
FC(F)(F)c1cc(Oc2ccc(Cl)cc2)nc(-c2ccccn2)n1 | n | n | n | n | 72.8 | n
CCc1ccc(C2CC(=O)N3CN(c4ccccc4)CSC3=C2C#N)cc1 (centres undefined) | n | n | n | n | 86 | n
SMILES | eIF4H FP inh | PABP polyA inh | AI-2 QS modul | PABP1 MLLE inh | PHOSPHO1 inh | ABCB6 inh MLPCN
Cc1ccc(NC(=O)Cc2nn(C)c(=O)c3ccccc23)cc1F | n | n | n | n | n | n
COc1cc(C2c3sc(=O)[nH]c3SC3C(=O)N(c4ccc(Br)cc4)C(=O)C32)ccc1O (centres undefined) | n | n | n | 47 | n | n
COc1ccccc1CN1CC(C(=O)NCC2(O)CCCCC2)CCC1=O (centres undefined) | x | x | x | n | x | n
Cc1cc2nc(-c3cccc(NC(=O)c4ccc(Br)o4)c3)oc2cc1C | + | + | n | n | n | n
CCn1c(-c2cc(Cl)ccc2OC)n[nH]c1=S | n | n | n | n | 89 | n
CC(=O)Nc1ccc(NC(=S)NC(=O)/C=C/c2ccco2)cc1 | 74 | n | n | n | n | n
COc1ccc(CC(=O)NNC(=S)NC(=O)c2cccnc2)cc1 | n | n | n | n | 85 | n
O=C(N/N=C\c1ccco1)c1cncc(Br)c1 | n | n | n | x | n | x
CCCN1C(=O)SC(CC(=O)Nc2ccc(C)cc2)C1=O (centres undefined) | n | n | n | 45 | n | n
COC(=O)c1sccc1NC(=O)Nc1cccc(C)c1C | n | n | n | n | 61 | n
